# From PubChem BioAssay
# Shn3 inh set2: reduction of Shn3 3'UTR firefly luciferase signal, primary screen, Schnurri-3 inhibitor project, cell-based, Clone20 osteoblasts, set 2. Clone20 osteoblast Shn3 3'UTR firefly luciferase, 24 h. inhibition, % at 12.5 µM. hit rate 0.52% among 360,000. AID 588674, 2011;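 active means mean inhibition of at least 75% with every replicate also reaching 75%; inconclusive means mean inhibition at least 75% but some replicate below; inactive means mean inhibition below 75%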;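 further: 0% = median of neutral control wells and 100% = pilot-screen positive control compound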
# PAX8 inh HTS: inhibitors of PAX8-driven TPO luciferase reporter, primary screen, RMG-I cells, single concentration. SteadyGlo, 24 h. hit rate 1.2% among 360,000. inhibition, % at 12.6 µM;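 active means mean replicate inhibition at least 60% with every replicate also reaching 60%; inconclusive means only one of the two criteria is met; inactive means mean below 60% and not all replicates reaching 60%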;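 further: luciferase light reporting Pax8 driven TPO promoter activity; plate controls were median of neutral control wells for no effect and mitoxantrone controls for full effect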
# LMP1 NFkB inh: EBV LMP1-driven NF-kappaB luciferase reporter inhibitors, primary screen, cell-based, luminescence, single point. LMP1-induced NF-kappaB luciferase reporter cells. inhibition, % at 12.5 µM. hit rate 0.69% among 350,000; in the data active means inhibition above about 41%; inconclusive means no clear call, values can overlap the other calls;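 further: 0% = neutral control wells and 100% = reference inhibitor control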
# aSyn UTR inh: MLPCN primary screen, SNCA 5' untranslated region; alpha-synuclein 5'UTR reporter, inhibitor activity; inhibition, % (tested at 7.5 µM); hit rate 0.82% among 300,000; in the data active means inhibition above about 60%; inconclusive means no clear call, values can overlap the other calls;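 further: H4 neuroglioblastoma cells stably carrying SNCA 5'UTR luciferase fusion; 0% = DMSO wells and 100% = positive control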
# TRPM1 prom inh: inhibitors of MITF-dependent TRPM1 promoter reporter, primary screen, cell-based, SK-MEL-5, single point, luciferase; AID 488899, 2010; inhibition, % at 12.5 µM; SK-MEL-5 TRPM1 promoter luciferase, 24 h; hit rate 0.83% among 330,000;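 active means mean inhibition across replicates of 60% or more, whatever share of single replicates reaches that level; inconclusive means some that reach 60%, reason not given; inactive means mean inhibition across replicates below 60%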
# The depositor's hits bear a star; i = inactive; ? = inconclusive; . = not tested or not shown. Compounds with a hit are over-represented: about 2.1% of the library has one in this group of screens.
SMILES,Shn3 inh set2,PAX8 inh HTS,LMP1 NFkB inh,aSyn UTR inh,TRPM1 prom inh
O=CNCCCc1nc2ccccc2n1Cc1ccccc1,0,9,3,2,-7
C[C@H](CO)N1C[C@H](C)[C@@H](CN(C)Cc2ccc(Cl)c(Cl)c2)OCCCC[C@H](C)Oc2ccc(NS(=O)(=O)c3ccc(Cl)cc3)cc2C1=O,.,101*,.,.,.
Cc1csc2nc(CNC(=O)C3CCCCC3)cn12,-19,-11,-7,-32,.
Cc1ccc(C(=O)NNC(=O)c2cccnc2SCc2cccc([N+](=O)[O-])c2)cc1,8,-18,-11,-14,-9
Cc1ccc(C2(c3ccccc3)NC(=O)N(CC(=O)NC3CCS(=O)(=O)C3)C2=O)cc1C (stereo not drawn),-24,-4,4,.,-3
C[C@H](CO)N1C[C@H](C)[C@@H](CN(C)CC2CCCCC2)Oc2c(NC(=O)CCCCCC(=O)Nc3ccccc3N)cccc2C1=O,.,81*,.,.,.
CCC(C)NCC(=O)Nc1cc(S(=O)(=O)N(CC)c2ccccc2)ccc1Cl (stereo not drawn),3,0,7,0,-9
Cc1ccccc1NC(=O)CN1C(=O)S/C(=C\c2cccn2-c2cccc(C(=O)O)c2)C1=O,0,.,74*,6,3
COc1ccc(NC(=O)N(Cc2cc3ccc(OC)cc3[nH]c2=O)CC2CCCO2)cc1 (stereo not drawn),16,21,-8,3,29
Cc1ccc(CSc2nnc(SCC(=O)N/N=C/C=C/c3ccccc3[N+](=O)[O-])s2)cc1,-9,-14,-11,89*,5
O=C(C[C@H]1CC[C@@H]2[C@H](COC[C@H](O)CN2Cc2cccc(C(F)(F)F)c2)O1)NCc1ccc(Cl)cc1,.,34,.,.,.
O=C(c1nn2c(C(F)(F)F)cc(-c3ccco3)nc2c1Br)N1CCCc2ccccc21,25,.,3,93*,3
CN(C)CCN(C(=O)/C=C/c1cccs1)c1nc2c(F)cc(F)cc2s1,55,97*,-2,96*,33
CN1CCN(C(c2ccc(Cl)cc2)c2cc(Cl)c3cccnc3c2O)CC1 (stereo not drawn),77,54,-9,77*,43
O=C(CN1C(=O)c2ccccc2S1(=O)=O)c1ccc(Cl)cc1Cl,83,112*,79*,78*,87*
CC[C@]12c3[nH]c4cc(CCC(=O)N(C)C)ccc4c3CCN1C(=O)[C@@H](CC(=O)NCCCN(C)C)C[C@@H]2C(=O)N1CCN(C(=O)C2CC2)CC1,-34,6,-9,.,3
CCc1cc(C(=O)Cc2ccccn2)c(O)cc1O,2,10,3,-12,0
N/C(=N\OC(=O)c1ccc(Cl)cc1)c1ccccn1,29,.,35,63*,-18
Cc1occc1C(=O)N1N=C(C2CC2)CC1(O)C(F)(F)F (stereo not drawn),-6,.,-2,1,20
COc1ccccc1C#Cc1ccc2c(c1)O[C@H](CN(C)Cc1cccnc1)[C@H](C)CN([C@H](C)CO)S2(=O)=O,.,90*,.,.,.
CCN1CCN(c2ccc(S(=O)(=O)N3CCCCC3)cc2NC(=O)/C=C/c2ccc(OC)c(OC)c2)CC1,8,-4,7,-8,-5
COc1ccc(C(=O)Cn2c(C(=O)/C=C/c3ccccc3)nc3ccccc32)cc1,102*,.,7,-55,35
COc1ccc(/C=C/C(=O)c2ccc([N+](=O)[O-])o2)cc1OC,.,112*,.,?,.
Cc1ccc(S(=O)(=O)Nc2ccc3c(c2)C(=O)N([C@H](C)CO)C[C@H](C)[C@H](CN(C)S(=O)(=O)c2ccc(F)cc2)OCCCC[C@H](C)O3)cc1,.,68*,.,.,.
COc1ccc(S(=O)(=O)N[C@H]2C=C[C@@H](CC(=O)NCc3ccccc3F)O[C@@H]2CO)cc1,.,6,.,.,.
SMILES,Shn3 inh set2,PAX8 inh HTS,LMP1 NFkB inh,aSyn UTR inh,TRPM1 prom inh
CCOc1ccc2nc(NC(=O)C(CCSC)NS(=O)(=O)c3cccs3)sc2c1 (stereo not drawn),9,.,-24,21,-19
O=S(=O)(CC(CN1CCCCC1)N1CCCCC1)c1ccc2ccccc2c1 (stereo not drawn),52,31,15,49,75*
COc1cc(/C=C2\COC/C(=C\c3cc(OC)c(OC)c(OC)c3)C2=O)cc(OC)c1OC,96*,106*,91*,103*,92*
Cc1cc(NC(=O)C(C)SCC(=O)Nc2ccccc2OC(F)F)no1 (stereo not drawn),-5,-4,-5,-9,-2
O=C(O)c1ccc(N/N=C/c2c[nH]c3ccccc23)cc1,31,45,36,79*,58
O=C1/C(=C/c2ccccc2)SC(=S)N1CC(=O)N1CCCCC1c1cccnc1 (stereo not drawn),16,90*,14,-30,-49
COc1cc(/C=N/NC(=O)C23CC4CC(CC(C4)C2)C3)cc(Br)c1O,11,67*,-7,25,8
CO[C@H]1CN(C)C(=O)c2cc(NC(=O)C3CCCC3)ccc2OC[C@@H](C)N(C(C)=O)C[C@H]1C,.,-13,.,.,.
COc1ccc(C(NC(C)=O)c2cc(Cl)c3cccnc3c2O)cc1 (stereo not drawn),90*,44,42*,76*,23
O=C(Nc1ccccc1F)N1CCCCN2[C@H](CO)[C@H](c3ccc(C#Cc4ccccc4)cc3)[C@@H]2C1,.,21,.,.,.
O=C(CCl)Nc1cc(S(=O)(=O)N2CCOCC2)ccc1N1CCOCC1,10,-2,-4,1,4
C[C@@H]1CN([C@@H](C)CO)C(=O)c2cc(NC(=O)Nc3ccc4c(c3)OCO4)ccc2O[C@@H](C)CCCCO[C@H]1CN(C)Cc1ccc(C(F)(F)F)cc1,.,61*,.,.,.
C[C@H](CO)N1C[C@H](C)[C@H](CN(C)Cc2ccc(C(F)(F)F)cc2)OCCCC[C@H](C)Oc2ccc(NC(=O)Nc3ccc4c(c3)OCO4)cc2C1=O,.,96*,.,.,.
CCCNC(=O)NC(=O)CSc1cccc(C(F)(F)F)c1,3,3,0,13,-4
O=C(Nc1cccc(F)c1)N1CCCCN2[C@@H](CO)[C@@H](c3ccc(C#Cc4ccccc4)cc3)[C@@H]2C1,.,116*,.,.,.
Cc1ccc(C)c(N2N=C(C(=O)Nc3cccc(S(=O)(=O)N4CCCCC4)c3)CCC2=O)c1,14,17,4,.,16
COC(=O)[C@]12C[C@H](CC(=O)NCc3cccc4ccccc34)C(=O)N(Cc3ccc4c(c3)OCO4)C1=C[C@H](C(C)(C)C)O[C@@H]2C,.,11,.,.,.
Cn1c(SCC(=O)NCC2CCCO2)ncc(C(=O)Nc2ccc(Cl)cc2)c1=O (stereo not drawn),20,.,-22,-72,67*
Cc1ccc(N(CC(=O)NCCc2ccc(F)cc2)S(=O)(=O)c2ccc(Cl)c([N+](=O)[O-])c2)c(C)c1,13,78*,3,-24,48
C[C@@H]1CN([C@@H](C)CO)C(=O)c2cc(NC(=O)c3ccncc3)ccc2O[C@@H](C)CCCCO[C@@H]1CN(C)Cc1ccc(C(F)(F)F)cc1,.,23,.,.,.
O=C(COC(=O)c1ccccc1C(=O)c1ccc(Cl)c([N+](=O)[O-])c1)NC1CC1,70,33,50*,-23,81*
COc1cc(OC)c2cc(C(=O)N/N=C/c3ccccc3O)[nH]c2c1,89*,18,11,-31,33
O=C(c1nc2nc(-c3ccccc3)cc(C(F)(F)F)n2n1)N1CCCCC1,11,.,-1,.,15
Cc1ccc(-c2nc3ncccc3o2)cc1NC(=O)c1ccc([N+](=O)[O-])o1,-37,.,-29,i,82*
C[C@H](CO)N1C[C@H](C)[C@H](CN(C)S(=O)(=O)c2ccc(F)cc2)OCCCC[C@H](C)Oc2ccc(NC(=O)Nc3ccc(F)cc3)cc2C1=O,.,76*,.,.,.
C[C@@H]1CCCCO[C@@H](CN(C)Cc2ccc(Cl)c(Cl)c2)[C@@H](C)CN([C@H](C)CO)C(=O)c2cc(NS(=O)(=O)c3ccccc3)ccc2O1,.,-2,.,.,.
CC(=O)NC(c1ccc(N(C)C)cc1)c1cc(Cl)c2cccnc2c1O (stereo not drawn),68,85*,11,.,.
